# Screening data: PubChem, Small Molecule Screening Facility, UW Madison
# The sample as a whole holds a higher share of hits than the screen did.
# RMI FANCM FP = RMI-FANCM interaction inhibition. Fluorescence polarization, RMI core complex with F-MM2 peptide; active compounds read low. 70,000 tested, 0.58% active. FP signal (polarization) at 33 µM; in the data active means FP signal below about 40
# Numbers without * were called inactive; ! = not confirmed by another sample.
SMILES,RMI FANCM FP
Cc1cc(NC(=O)C(=O)NCC(c2ccc3c(c2)CCN3C)N2CCCC2)c2ccccc2n1 (stereo not drawn),52
CC(C)(C)c1ccc(S(=O)(=O)Nc2ccc(Cl)c(Cl)c2)cc1,73
COc1ccc(Cl)cc1S(=O)(=O)Nc1ccc2c(c1)CN(C(=O)C1CC1)CC2,65
O=C1NC(=Nc2ccc(Cl)cc2)SC1Cc1cccc([N+](=O)[O-])c1 (stereo not drawn),62
O=C(CNC(=O)c1ccc([N+](=O)[O-])cc1)N/N=C\c1ccc(F)cc1,63
Cc1cn2c3c(=O)n(C)c(=O)n(C)c3nc2n1CCN1CCN(Cc2ccccc2Cl)CC1,59
CN(/C=C1\Oc2cc(O)ccc2C1=O)Cc1ccccc1,14*
CC(=O)Oc1cccc2c1C(=O)c1c(OC(C)=O)cc(C(=O)O)cc1C2=O,34*
Oc1c(Cl)cc(Cl)cc1/C=N\NCCc1ccccn1,45
COc1ccccc1-c1ccc(N2CCC(C(=O)Nc3ccccc3)CC2)nn1,60
COc1ccc([N+](=O)[O-])cc1NC(=O)C1CCN(c2ccc(-c3ccccc3)nn2)CC1,66
Cc1nccc(-c2sc(-c3cccs3)nc2C)n1,55
CCCN1CCCc2cc(CCNC(=O)CC(C)(C)C)ccc21,77
CCOC(=O)N1CCN(C(c2ccncc2)c2c(C)[nH]c3ccccc23)CC1 (stereo not drawn),58
O=S(=O)(N=C(Nc1ccc2ccccc2c1)c1ccccc1)c1ccc(Cl)cc1,63
O=C1c2ccccc2C(=O)N1CCCCN(C(=O)/C=C/c1cccc([N+](=O)[O-])c1)c1ccc(Cl)cc1,63
O=C(NCCN1CCN(c2ccccc2)CC1)C(=O)Nc1ccc2c(c1)OCO2,64
COC(=O)c1c(NC(=O)CC2S/C(=N\N=C/c3ccc([N+](=O)[O-])cc3)NC2=O)sc2c1CCCC2 (stereo not drawn),14*
CC(=O)c1c(C)nn(-c2ccccc2)c1-c1ccccc1[N+](=O)[O-],60
COc1ccccc1-c1nnc(NC(=O)c2c(F)cccc2F)o1,62
CCOC(=O)OCCN1C(=O)c2cccc3c(Br)ccc(c23)C1=O,59
Cc1ccc(C)c(S(=O)(=O)N=C2C=C(SCC(=O)O)C(=O)c3ccccc32)c1,67
CCCCOc1ccc(C(=O)N/N=c2/sc3ccccc3n2C)cc1,64
COc1ccc(S(=O)(=O)NCc2ccco2)cc1C(=O)O,1*
Nc1ccc(S(=O)(=O)NC(=O)C(C(=O)NS(=O)(=O)c2ccc(N)cc2)C23CC4CC(CC(C4)C2)C3)cc1,63
SMILES,RMI FANCM FP
O=C1c2ccc3ccccc3c2-c2cccc3cccc1c23,-54
CCN1CCc2c(sc(NC(=O)CCS(=O)(=O)c3ccc(C)cc3)c2C(N)=O)C1,34*
CCOc1ccccc1C(=O)Nc1ccc(-c2nc3cccnc3s2)cc1,94
O=C(O)c1cccc2cccc(-c3cccc4cccc(C(=O)O)c34)c12,53
CCOC(=O)c1c(C)oc2c1c(C=NC(C)c1ccccc1)c(O)c1ccccc12 (stereo not drawn),39
CC(=O)N1CCc2c(sc(NC(=O)c3c(F)cccc3F)c2-c2nc3ccccc3s2)C1,90
COc1ccccc1CNC(=O)Nc1c[nH]c2ccccc12,62
O=[N+]([O-])c1ccc2sc(-c3nc4ccccc4s3)cc2c1,52
Cc1cc(NC(=O)C(C)(C)Oc2ccc(Cl)cc2)nc2c1c(=O)oc1ccccc12,75
Cc1ccc(C)n1CCNc1ccc(C(F)(F)F)cc1[N+](=O)[O-],51
O=Cc1cnc2ccccc2n1,59
CC(C)Oc1ccc(C(=O)N2CCNC(=O)C2(C)C)cc1,57
Cc1cc(C)cc(C(=O)NCCn2cc(SCc3c(F)cccc3Cl)c3ccccc32)c1,60
C=Cc1ccc(CSc2nccn3nc(-c4ccc(OC)cc4)cc23)cc1,70
CCC(=O)NCCOc1ccc2nnc(-c3ccccc3)n2n1,68
CC(C)(C)c1ccc(-n2cccc2)c([N+](=O)[O-])c1,48
Cc1ccc(C)c(-c2nnc(NC(=O)c3ccc(S(=O)(=O)N4CCc5ccccc54)cc3)o2)c1,18*
CCCN1CCCc2cc(CCNC(=O)C(=O)Nc3ccccc3OCC)ccc21,163
CC(C)(C)c1cc2nc(C(F)(F)F)cc(N/N=C\c3ccc(Cl)cc3)n2n1,69
NC(=NS(=O)(=O)c1cc(C(F)(F)F)cc(C(F)(F)F)c1)c1cccs1,66
O=C(Nc1c(F)cccc1F)N1CCn2cccc2C1c1cccnc1 (stereo not drawn),53
O=C(CCn1cnc2c(cnn2-c2ccc(F)cc2)c1=O)N1CCOCC1,72
Cc1ccc(C)c(S(=O)(=O)C(C#N)c2nc3ccccc3nc2N2CCCC2)c1 (stereo not drawn),5*
COC(=O)c1ccc2c(c1)C(=O)/C(=C/c1ccc(O)c(OC)c1)O2,72
Cc1ccc(C2CC(c3cc(Br)ccc3O)=NN2)cc1 (stereo not drawn),66
SMILES,RMI FANCM FP
Cc1cc(NS(=O)(=O)c2ccc(NC(=O)CCN3C(=O)c4ccccc4C3=O)cc2)nc(C)n1,60
COCCCN1C(=O)/C(=C/N2CCN(c3ccccc3)CC2)SC1=S,98
O=C(CSc1nc2sc3c(c2c(=O)n1-c1ccccc1)CCCCC3)Nc1ccccc1,71
O=C(c1ccc([N+](=O)[O-])s1)N(CCCN1CCOCC1)c1nc2c(F)cccc2s1,53
Cc1onc(-c2ccccc2)c1C(=O)NC1C(=O)N2[C@@H]1SC(C)(C)[C@@H]2C(=O)O (stereo partly drawn),9*
CC(C)Oc1ccc(C(=O)Nc2nnc(-c3ccc4c(c3)OCO4)o2)cc1,62
CCOC(=O)N1CCN(c2ccc(C(F)(F)F)cc2[N+](=O)[O-])CC1,57
CC1=C(Cl)C(O)=CC(=O)C12Oc1cc(O)c(Cl)c(C)c1C2=O (stereo not drawn),11*
O=C(CCC(=O)NNC(=O)c1ccc(F)cc1)NNC(=O)c1ccc(F)cc1,54
CCCN1CCCc2cc(CCNC(=O)c3c(F)cccc3F)ccc21,59
CCCOc1ccc(Br)cc1C1C(C(N)=O)=C(C)Nc2ncnn21 (stereo not drawn),68
Cc1cc(NC(=O)c2cc(=O)c3ccccc3o2)n(-c2nc3c(c(=O)[nH]2)CCC3)n1,9*
CC(C)(C)c1ccc(S(=O)(=O)Nc2ccc(C(=O)Nc3ccncc3)cc2)cc1,74
Cn1cccc1C(CNS(=O)(=O)c1ccc(C(C)(C)C)cc1)N1CCCC1 (stereo not drawn),70
CCOC(=O)NNC(=S)Nc1ccccc1N1CCOCC1,52
Cc1ccc(-c2csc(NC(=O)c3ccc([N+](=O)[O-])s3)n2)cc1,55
O=C(NN1C(=O)/C(=C\C=C\c2ccco2)SC1=S)c1ccc([N+](=O)[O-])cc1,21*
NC(=O)C[n+]1ccc2ccccc2c1,12*
Cc1onc(-c2ccccc2Cl)c1NC(=O)O/N=C(/N)c1ccc(Cl)cc1,55
Fc1ccc(-c2cc3c(SCc4cccc(C(F)(F)F)c4)nccn3n2)cc1,69
Cc1ccc2occ(C=O)c(=O)c2c1,17*
Cc1cc(SCC(N)=O)nc2ccccc12,71
CCOc1ccccc1N1C(=O)/C(=C/C=C/c2ccco2)SC1=S,14*
COc1ccc(Cl)cc1NC(=O)CSc1nccn2nc(-c3ccc(F)cc3)cc12,119
